Source: PubChem BioAssay AID1851 (National Center for Advancing Translational Sciences (NCATS), 2009)
Values joined by “and” are separate entries in the source; they are usually repeats but may differ in a detail not shown here. Identical values can stand only once. Out of some 16,000 compounds screened, about 5,700 (36%) were called active. Not shown: some 24% with an inconclusive outcome. The call rests on the fitted dose curve; in most records, active means well fitted curve in the direction sought with a large enough effect; inconclusive means small, poorly fitted or top-dose-only effect, or effect the other way; inactive means no such curve, though single readings can be large or run the other way. The list shows a part of the results.

What follows are molecules tested against Cytochrome P450 1A2 (Homo sapiens) (UniProt P05177) (assay: Cytochrome panel assay with activity outcomes). Conditions: recombinant CYP, pro-luciferin dealkylation, luminescence, p450-cyp1a2; series mostly up to 57.1 µM.
On the % scale 0 is the no-effect control and ±100 the full control effect.

Cytochrome P450 1A2 (Homo sapiens), sequence (P05177 whole entry, looked up): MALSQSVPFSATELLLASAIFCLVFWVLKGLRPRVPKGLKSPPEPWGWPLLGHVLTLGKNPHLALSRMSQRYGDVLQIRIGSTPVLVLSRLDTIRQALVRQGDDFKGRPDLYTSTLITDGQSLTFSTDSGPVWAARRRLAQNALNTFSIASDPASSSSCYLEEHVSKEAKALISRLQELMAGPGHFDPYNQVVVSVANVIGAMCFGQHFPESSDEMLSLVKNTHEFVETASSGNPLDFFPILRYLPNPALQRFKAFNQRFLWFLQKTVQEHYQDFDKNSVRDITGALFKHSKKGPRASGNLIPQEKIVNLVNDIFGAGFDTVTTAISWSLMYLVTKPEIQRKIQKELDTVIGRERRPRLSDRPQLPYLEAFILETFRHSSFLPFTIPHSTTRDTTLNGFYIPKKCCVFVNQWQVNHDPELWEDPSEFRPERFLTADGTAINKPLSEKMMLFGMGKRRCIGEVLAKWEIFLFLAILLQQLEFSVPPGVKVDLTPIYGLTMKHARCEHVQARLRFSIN

SMILES | AC50 | activity, negative = inhibition
O=c1[nH]c2ccccc2c2ccccc12 | 0.251 µM (active) | 
Cc1ccccc1-c1cncnc1Nc1ccccc1 | 15.8 µM (active) | 
O=C(Nc1ccccc1)N1CCOCC1 | inactive | 
N#CC1=C(N)OC2=C(CC/C2=C\c2ccccc2)C1c1ccccc1 (stereo unspecified) | 2.51 µM (active) | 
COc1ccc(/C=N/OCc2nc3c4c(ncn3n2)Oc2ccc3ccccc3c2C4c2ccccc2)cc1 (stereo unspecified) | inactive | 
CN1CCc2c(c3ccccc3n2C)C1 | 12.6 µM (active) | 
COc1ccc(CNc2ncncc2-c2ccc(C(=O)N(C)C)cc2)c(OC)c1 | 15.8 µM (active) | 
O=C(O)CCC(O)=C1S(=O)(=O)OCCOS1(=O)=O |  | -21.5% [at 11.4 µM] (inactive)
CC(=O)N1CCC2(CC1)CN(c1ccccn1)C2 | inactive | 
CCOC(=O)c1cc(CC)sc1NC(=O)C(c1ccccc1)c1ccccc1 | inactive | 
CC(=O)N1CCC2(CC1)CCN(c1ccccn1)CC2 | inactive | 
COc1ccc2c(Cl)c(C(=O)NCCCn3ccnc3)sc2c1Cl | 0.631 µM (active) | 
CC(=O)NS(=O)(=O)c1ccc(NC(=O)NC2CCCCC2)cc1 | inactive | 
Cc1c(C(=O)NC2CCCc3ccccc32)oc2ccc(S(=O)(=O)N3CCOCC3)cc12 (stereo unspecified) | inactive | 
S=C(S)NCCN1CCNCC1 |  | -7.09% [at 11.4 µM] (inactive)
Cc1ccc(NS(=O)(=O)c2ccccc2Cl)c2c1CC(C)(C)O2 | 1.26 µM (active) | 
CC1CC/C(=C\c2ccc3c(c2)OCO3)C(=O)/C1=C/c1ccc2c(c1)OCO2 (stereo unspecified) | 3.55 µM (active) | 
O=C(C/C=N/OCc1ccc(F)cc1Cl)c1cnc(-c2ccccc2)s1 | 1.78 µM (active) | 
OCCCSCCO |  | -19.1% [at 2.29 µM] (inactive)
CCc1nc(SCC(=O)c2ccc(Cl)s2)c2oc3ccccc3c2n1 | 0.251 µM (active) | 
C[C@@H]1NC(=O)[C@@H](C)COC(=O)[C@H](C)NC(=O)[C@@H](C)COC1=O |  | 0.211% [at 11.4 µM] (inactive)
COCCn1c(=O)c(-c2cccs2)nc2cnc(N(C)C)nc21 | 2 µM (active) | 
O=C1[C@H]2[C@H]3[C@H](O)[C@H](O)C/C(=N/OCc4ccccc4)[C@H]3CC[C@@H]2C(=O)N1C[C@@H]1CCCO1 |  | -4.81% [at 11.4 µM] (inactive)

SMILES | AC50 | activity, negative = inhibition
COc1c2occc2c(OC)c2c(=O)cc(C)oc12 | 0.02 µM (active) | 
OCCN(CCO)c1ncnc2nc[nH]c12 |  | -9.2% [at 11.4 µM] (inactive)
CC(=O)OC[C@@H]1O[C@H](CCO/N=C(\C)CCN2CCc3nc(-c4ccccc4)c(-c4ccccc4)cc3C2)C=C[C@@H]1OC(C)=O |  | 1.24% [at 11.4 µM] (inactive)
CC(C)NC1(C(N)=O)CCN(Cc2ccccc2)CC1 |  | 7.61% [at 2.29 µM] (inactive)
NC(Cc1ccccc1)=NCC(=O)O |  | -5.52% [at 11.4 µM] (inactive)
COc1ccc(Oc2ncc3nc(-c4ccc(F)cc4)c(=O)n(C)c3n2)cc1 | 2 µM (active) | 
COc1ccccc1CNc1ncncc1-c1cccc(C#N)c1 | 10 µM (active) | 
CCCCCN(CCCCC)C(=O)[C@H](CCC(=O)O)NC(=O)c1ccc(Cl)c(Cl)c1 | inactive | 
CCCc1nnc(SCC(=O)O)n1/N=C/c1ccc2c(c1)OCO2 | 15.8 µM (active) | 
CC(C)NC(=O)N1CCC2(CC1)CCN(C(=O)c1cccc(F)c1)CC2 | inactive | 
O=C(c1csnn1)N1CCC2(CCCN(c3ccccc3)C2)CC1 | inactive | 
CC(C)[C@]1(Cl)CC[C@@H]2[C@]3(C)CCC[C@@](C)(C(=O)O)[C@H]3C[C@H](Cl)[C@@]2(Cl)[C@H]1Cl |  | -13% [at 11.4 µM] (inactive)
CCOC(=O)c1c(NC(=O)Cn2cc([N+](=O)[O-])cn2)sc2c1CCC2 | 2.82 µM (active) | 
Cc1ccc(Cn2cccc(NC(=O)NCc3ccccc3)c2=O)cc1 | inactive | 
Cc1cc(C)cc(-n2nnnc2-c2cn(C)nc2C(F)(F)F)c1 | inactive | 
COc1ccc(CCNC[C@H](O)c2ccc(O)cc2)cc1OC | inactive | 
O=C1Oc2ccccc2C2(O)C3CCCCCC3C12 (stereo unspecified) | inactive | 
N#Cc1c(NC(=O)C(F)(F)F)sc2c3c(=O)c4ccccc4c(=O)c=3oc3ccccc3c12 | 1 µM (active) | 
CC1(C)OC(=O)N(Cc2ccco2)C1(C)O (stereo unspecified) | inactive | 
Cn1nccc1C(=O)Nc1ccc(Cl)cc1 | 4.47 µM (active) | 
O=C1c2ccccc2CC[C@H]1CNCCc1ccc(O)cc1 | 20 µM (active) | 
CCCc1ccc(-c2cc(C(=O)NN3CCOCC3)c3ccccc3n2)cc1 | inactive | 
O=C(O)c1nn(-c2ccccc2-c2n[nH]c(=O)[nH]c2=O)c(=O)[nH]c1=O |  | -21.2% [at 11.4 µM] (inactive)

SMILES | AC50 | activity, negative = inhibition
COc1cc(-c2nnc(SCC3(c4ccccc4)OCCO3)o2)cc(OC)c1OC | 12.6 µM (active) | 
Cc1ccc(NC(=O)C2C3CCCC2C3c2ccccc2)cc1C (stereo unspecified) | inactive | 
Cn1c(=O)c2[nH]c(-c3ccc(S(=O)(=O)O)cc3)nc2n(C)c1=O | inactive | 
Cc1cc(C)c(C#N)c(SCc2cc3c(cc2Cl)OCO3)n1 | 2.24 µM (active) | 
NS(=O)(=O)c1ccc(CCNC(=O)C2CCCN2C(=O)OCc2ccccc2)cc1 (stereo unspecified) | inactive | 
COc1ccc(Oc2c(Cl)cnn(-c3ccccc3)c2=O)cc1 | 7.08 µM (active) | 
CCOC(=O)C1CCN(c2c(NCc3ccc(C(=O)NCCC(C)C)cc3)c(=O)c2=O)CC1 | inactive | 
O=C1[C@H]2[C@H]3[C@H](O)[C@H](O)C/C(=N/OC[C@@H](O)COCc4ccco4)[C@H]3CC[C@@H]2C(=O)N1Cc1ccccc1 |  | -10.7% [at 11.4 µM] (inactive)
COc1ccc2c(c1)-c1ccccc1S(=O)(=O)N2C(C)=O | 20 µM (active) | 
CO/N=C/c1ccc(N2CCN(C(=O)c3ccc(Cl)cc3Cl)CC2)c([N+](=O)[O-])c1 | inactive | 
COc1cc([N+](=O)[O-])ccc1NC(=O)CCCOc1cccc(C)c1 | 7.94 µM (active) | 
Cc1cc(Cl)nc2ccc(Cc3ccc4nc(Cl)cc(C)c4c3)cc12 |  | -13.2% [at 2.29 µM] (inactive)
Cc1noc(C)c1COc1cccc(C(=O)OCC(=O)N2CC(=O)Nc3ccccc32)c1 | 25.1 µM (active) | 
COC(=O)[C@H]1C[C@@H]1[C@H](NC(=O)c1ccccc1)c1ccccc1 | 15.8 µM (active) | 
OCCN1CCN(C(=S)c2ccc(Br)cc2)CC1 | inactive | 
C[C@@H](c1ccccc1)N1C(=O)[C@H]2[C@@H]3[C@H](O)C=CC(=O)[C@H]3CC[C@H]2C1=O |  | -9.41% [at 11.4 µM] (inactive)
N#Cc1cccc(NC(=O)N2CC[C@@]3(CCCN(C(=O)c4ccncc4)C3)C2)c1 | inactive | 
CC(=O)Nc1c(C)nn(-c2ccc(C)c(C)c2)c1C | 14.1 µM (active) | 
Cc1ccccc1NC1=NC(=S)N(c2ccccc2)C12CCOC(C)(C)C2 (stereo unspecified) | inactive | 
CN(C)S(=O)(=O)Oc1ccsc1C(=O)Nc1cccc(Cl)c1 | 1.41 µM (active) | 
OCCN1CCOCCOCCN(CCO)CCN(CCO)CC1 | inactive | 
C[C@@H]1CCCN(C[C@@H](O)CN2CCCc3ccccc32)C1 |  | -10.7% [at 11.4 µM] (inactive)
Cc1c(C=O)c2ccccn2c1C(=O)c1ccncc1 | 1.12 µM (active) | 

SMILES | AC50 | activity, negative = inhibition
CCOc1ccc(CC(=O)C2C(=O)CCCC2=O)cc1OCC | 10 µM (active) | 
O=C(N/N=C/c1ccc(Cl)cc1Cl)Nc1ccccc1 | 1 µM (active) | 
COc1cc(CNC(=O)CCCC/C=C\C(C)C)ccc1O | 1.58 µM (active) and 3.16 µM (active) | 
O=C(CCCNS(=O)(=O)c1cccc2nsnc12)NCCc1ccccc1 | 25.1 µM (active) | 
CCc1nnc(NC(=O)CSc2ncnc3c2cnn3-c2ccc(OC)cc2)s1 | inactive | 
Cc1ccc(N=Nc2c(N)n(-c3ccccc3)[nH]c2=O)cc1 | 2.82 µM (active) | 
CSc1ccccc1NC(=O)CSCc1ccc(C)cc1 | 7.08 µM (active) | 
COc1ccc(NC(=O)C2CCN(C(=O)c3cccs3)CC2)c(OC)c1 | inactive | 
COc1cccc(C(=O)NNC2=CC(=O)CC(C)(C)C2)c1 | inactive | 
Cc1nc2cc(NC(=O)CSc3nc4c(C)cccc4cc3C#N)ccc2s1 | 2.82 µM (active) | 
CC1CCCC(C)N1C(=O)C1CC(c2ccc(F)cc2)=NO1 (stereo unspecified) | inactive | 
NC(N)=NC[C@@H]1CCCCCCN1 |  | -17.8% [at 11.4 µM] (inactive)
NC1=NC(=O)/C(=C/c2cccs2)S1 | 1.41 µM (active) | 
Cc1ccccc1N1C(=O)c2cc(S(N)(=O)=O)c(Cl)cc2N[C@H]1C | inactive | 
COc1ccc(NC(=O)c2ccc(C)cc2Cl)c([N+](=O)[O-])c1 | 2 µM (active) | 
COC(=O)N1CCC2(CC1)CCN(c1ccncc1)CC2 | inactive | 
O=C(c1cnccn1)N1CCC2(CC1)CN(Cc1nccs1)C2 | inactive | 
O=C(c1cc(C(F)(F)F)cc(C(F)(F)F)c1)N1CCC2(CC1)CCN(c1ccccn1)CC2 | inactive | 
CC(=O)c1cc2ccccc2oc1=O | 0.2 µM (active) | 
O=S(=O)(NCc1cc(-c2ccccc2Cl)no1)c1ccc(Cl)cc1 | 1 µM (active) | 
O=C(CSCc1ccccc1Cl)NN1C(=O)c2ccccc2C1=O | 14.1 µM (active) | 
N[C@@H](C(=O)O)c1ccc(C(=O)O)c(C(=O)O)c1 | inactive | 
